# Screening results from PubChem BioAssay.
# RORg inh: blocks mouse ROR gamma transcriptional activity. P51450. Drosophila S2 Gal4-RORgamma UAS-luciferase reporter, 20 h. Potency, µM (titrated, usually from 53.6 µM), for the others: at the top dose activity change, negative = inhibition, actives largely listed as inhibitors. actives 5.4% (n = 310,000). AID 2551; further: potency means the concentration at half of the fitted maximal effect; nearly all actives have a fitted effect of over 60% in size
# Target sequence (P51450 whole entry, looked up, the tested form may be a part): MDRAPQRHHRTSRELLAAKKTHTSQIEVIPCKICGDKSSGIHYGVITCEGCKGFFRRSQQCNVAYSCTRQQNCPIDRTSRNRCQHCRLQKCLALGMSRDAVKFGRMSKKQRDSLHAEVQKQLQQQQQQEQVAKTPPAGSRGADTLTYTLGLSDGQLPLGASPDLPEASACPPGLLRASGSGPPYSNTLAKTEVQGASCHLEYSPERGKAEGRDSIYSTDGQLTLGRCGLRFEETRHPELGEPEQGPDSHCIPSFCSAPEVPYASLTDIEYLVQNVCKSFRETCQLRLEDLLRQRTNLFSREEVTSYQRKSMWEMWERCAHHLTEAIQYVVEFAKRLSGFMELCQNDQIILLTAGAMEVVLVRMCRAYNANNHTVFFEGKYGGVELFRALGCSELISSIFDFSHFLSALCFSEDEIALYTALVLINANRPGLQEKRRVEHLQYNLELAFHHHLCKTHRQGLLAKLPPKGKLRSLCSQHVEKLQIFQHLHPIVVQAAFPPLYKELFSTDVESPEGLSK
#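 Luminescence from a UAS-regulated Photinus luciferase reporter in stably transfected Drosophila Schneider cells is measured; decreased signal marks ROR gamma inhibition. Fusion expression is induced by 700 uM copper sulfate for 20 hr.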
# ELG1 repair inh: blocks ELG1-dependent DNA repair in HEK293T cells; actives 2.3% (n = 330,000); Potency, µM (series often up to 46.1 µM), without a hit: at the highest dose activity change, negative = inhibition, usual class: inhibitors; HEK293T ELG1-luciferase reporter, luminescence, 16 h; DNA damage induced by 5-fluorouridine; further: potency means the concentration at half of the fitted maximal effect; nearly all actives have a fitted effect of over 55% in size
#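 Reporter activity after DNA damage by 5-fluorouridine is monitored. Compound-treated cells incubate 16 hr at 37 °C, then ONE-Glo is added for 30 min before luminescence reading.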
# IL1B secr inh: blocks inflammasome-driven IL-1 beta release | activity change, % at 57.5 µM | THP-1 LPS/ATP IL-1B secretion, AlphaLISA, 16 h; stronger effect = lower value | actives 4.7% (n = 360,000); in the data active means activity change below about -50%; inconclusive means mostly about -30% to -49%
#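 THP-1 cells pretreated 1 hr with compounds (up to 57.5 uM final), then stimulated with LPS (250 ng/mL final) plus ATP (1.25 mM final); secreted IL-1B measured by AlphaLISA after 16 hr, decreased signal indicating inhibition.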
# TDP1 cell CPT: growth inhibition of DT40 Tdp1-/-;hTDP1 cells with camptothecin (screen for TDP1 inhibitors) | AID 686979 | chicken DT40 Tdp1-/-;hTDP1 cells + 20 nM CPT, ATP luminescence, 48 h | Potency, µM (top dose mostly 46.2 µM), for inactives: at the highest dose activity change, negative = growth inhibition, actives largely listed as inhibitors | actives 12% (n = 420,000); further: potency means the concentration at half of the fitted maximal effect; nearly all actives have a fitted effect of over 55% in size
#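 Cell growth measured by CellTiter-Glo luminescence after a minimum 48 h, 37 C compound exposure with 20 nM CPT in Tdp1-knockout DT40 cells stably expressing hTDP1, seeded 400/well; qHTS titration format.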
# Gal4-VP16 FLuc: counter-screen for ROR gamma inhibitors: Gal4-VP16 reporter | AID 2546 | Drosophila S2 Gal4-VP16 UAS-luciferase, luminescence, 20 h | actives 3.5% (n = 310,000) | Potency, µM (highest dose often 53.6 µM), without a hit: top-dose activity, negative = inhibition, actives largely listed as inhibitors;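 further: Gal4-VP16 expression switched on by copper sulfate through the metallothionein promoter; potency means the concentration at half of the fitted maximal effect; nearly all actives have a fitted effect of over 50% in size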
# TDP1 cell noCPT: qHTS for Inhibitors of human tyrosyl-DNA phosphodiesterase 1 (TDP1): qHTS in cells in absence of CPT. actives 15% (n = 420,000). Potency, µM (highest dose often 46.2 µM), for inactives: at the highest dose activity change, negative = growth inhibition, hits mostly inhibitors. DT40 Tdp1-/- hTDP1 cells, no CPT, ATP luminescence, 48 h; further: potency means the concentration at half of the fitted maximal effect; nearly all actives have a fitted effect of over 55% in size
#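 Compound effects on proliferation are scored in DT40 Tdp1-/-;hTDP1 cells in the absence of CPT. ATP levels (CellTiter-Glo luminescence) are recorded after a ≥48 hr, 37 °C incubation.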
# The depositor's hits bear a star; ? = inconclusive; . = no result given; ! = repeats disagree; [ ] = another dose, or the depositor's remark. Hits are enriched below; roughly 21% of the tested compounds scored in any of these assays. Unless noted, the call rests on the fitted dose curve; in most records, active means well fitted curve in the direction sought with a large enough effect; inconclusive means small, poorly fitted or top-dose-only effect, or another doubt; inactive means no such curve, though single readings can be large; an effect the other way counts as inactive or inconclusive. On the % scale 0 is the no-effect control and ±100 the full control effect.
SMILES,RORg inh,ELG1 repair inh,IL1B secr inh,TDP1 cell CPT,Gal4-VP16 FLuc,TDP1 cell noCPT
c1ccc(-c2cccc(N3CC4(CCNCC4)C3)c2)cc1,-9%,.,.,9.2µM*,8%,9.2µM*
CC1=C(C(=O)OC(C)C)[C@@H](c2cccc3nonc23)C([N+](=O)[O-])=C(C)N1,.,.,.,?,.,15µM*
CC(C)(C)NC[C@@H](O)COc1ccccc1C1CCCC1,13%[2.98 µM],.,.,.,-4%[17 µM],.
Cn1nnc2c[n+](CC(=O)c3ccc4ccccc4c3)cc(Br)c21,21%,?,-101*,?,12%,15µM*
CCOc1ccc(C(=O)Nc2nnc(SCC(=O)NCC3CCCO3)s2)cc1 (stereo not drawn),?,?,20,-1%,3.5µM*,-4%
O=C(NC(=S)Nc1cccc2ncccc12)c1ccccc1,7.9µM*,-14%,-14,?,?,?
CCOc1ccccc1C(=O)N/N=C/c1coc2ccc(C)cc2c1=O,-45%,10%,85,18µM*,-7%,?
Nc1nc2ncccc2cc1C(=O)NC1CCCCC1,.,.,26,-14%,.,2%
CCOC(=O)C(CCCOc1ccc(C)cc1)C(=O)OCC,33%,-1%,8,-11%,-20%,-9%
CCOC(=O)N1CCN(C(=O)c2cc3c(-c4cccc(OC)c4)nn(C)c3s2)CC1,?,?,-67*,?,-7%,23µM*
COc1ccc(CNCC(=O)Nc2ccccc2-n2cccc2)cc1,0%,-14%,11,8.2µM*,5%,6.5µM*
CCc1cccc(NC(=O)Cn2c(=O)n(CCc3ccc(OC)c(OC)c3)c(=O)c3ccccc32)c1,.,.,.,-19%,.,-5%
COc1cc(NC(=O)COC(=O)c2n[nH]c3ccccc23)c(C)cc1[N+](=O)[O-],?,?,19,?,-10%,?
CCOc1ccc(S(=O)(=O)N2CCN(C(=S)NCc3ccccc3)CC2)cc1,31%,-12%,33,21µM*,5%,?
Cc1ccc(NC2CCCN(C(=O)c3ccnc(Cl)c3)C2)cc1C (stereo not drawn),1%,-2%,19,1%,5%,5%
O=C(N/N=C1\CC2CC=CC12)c1ccc(O)cc1 (stereo not drawn),2.5µM*,9%,-6,22%,4.5µM*,3%
COc1cnc(-c2ccccn2)nc1Oc1cccc(C(F)(F)F)c1,6.3µM*,-16%,.,.,11µM*,.
Cc1c(C(=O)N(C)Cc2cscn2)sc2ncnc(NC[C@H]3CCc4ccccc4O3)c12,.,.,.,-19%[9.04 µM],.,?
O=C(Nc1ccc([N+](=O)[O-])cc1)Nc1ccc(Cl)cc1F,12%,1%,-93*,2.6µM*,-14%,1.6µM*
Cc1cc(C)c(C(N)=O)c(Nc2cccc(Cl)c2C)n1,26%,4%,-2,?,3%,?
CC(C)(C)c1ccc(OCC(=O)NNC(=S)NC(=O)c2ccccc2[N+](=O)[O-])c(Br)c1,11µM*,5%,-10,23µM*,16µM*,16µM*
CN(Cc1ccccc1)c1ccc2cc(S(=O)(=O)N3CCCCC3)ccc2n1,.,.,.,10µM*,.,9.2µM*
CCN(C[C@H]1N[C@@](CC)(C(=O)OC)[C@H]2C(=O)N(C)C(=O)[C@@H]12)S(=O)(=O)c1ccccc1,.,0%,1,2%,.,0%
OC(CNCCc1ccc(Cl)cc1)COc1cc(Cl)ccc1Cl (stereo not drawn),-18%,10%,-18,16µM*,-24%,?
O=C(NC1CCCC1)C(c1ccncc1)N(Cc1ccccc1)C(=O)c1ccc(-c2ccccc2)[nH]1 (stereo not drawn),-42%[10 µM],-20%,-79*,21µM*,?,16µM*
SMILES,RORg inh,ELG1 repair inh,IL1B secr inh,TDP1 cell CPT,Gal4-VP16 FLuc,TDP1 cell noCPT
Cc1cccc(NC(=S)/N=C(\N)Nc2nc(C)c3ccccc3n2)c1,2.2µM*,-11%,-27,18µM*,5µM*,?
O=C(c1cccs1)N1CCN(c2ccc([N+](=O)[O-])cc2F)CC1,?,-6%,0,?,19%,-21%
CN1CCCN(C(=O)c2ccc(Cl)s2)CC1,6%,15%,11,-29%,1%,0%
CCS(=O)(=O)CCSc1nc2ccccc2o1,-13%,3%,4,0%,6%,-3%
COc1cccc(NC(=O)CC(C)=O)c1,17%,24%,-3,-7%,-4%,-16%
COc1cc2c(cc1OC)CN(C(=O)c1cc(COc3ccccc3SC)on1)CC2,.,.,0,?,.,?
CC(=O)Nc1ccc(C=NNc2ccc([N+](=O)[O-])cn2)cc1,.,.,9,23µM*,.,-25%
CC(NC(=O)c1ccco1)c1nnc2n1CCN(Cc1ccc(N3CCCC3)cc1)CC2 (stereo not drawn),.,.,.,-4%[9.04 µM],.,-18%
Cc1ccc(S(=O)(=O)Oc2ccccc2/C=C2\SC(=O)NC2=O)cc1,36%,?,8,8%,-8%,-15%
O=C(Nc1ccc(CN2CCOCC2)cc1)c1cc2ccccn2n1,10µM*,?,28,11%,20µM*,-15%
O=C(c1ccco1)N1CCN(S(=O)(=O)Cc2ccccc2Cl)CC1,41%,0%,-6,-15%,-16%,0%
CCCCCCCCCCCC(=O)[O][Sn]([CH2]CCC)([CH2]CCC)[O]C(=O)CCCCCCCCCCC,9%[10 µM],.,.,-11%,-11%,0%
COc1ccc2c(c1)OC[C@H]1[C@H]2N2C(=O)c3cc(F)ccc3NC(=O)[C@@]2(C)[C@H]1c1ccccc1,.,1%,-62*,?,.,18µM*
O=C(C[C@H]1C(=O)N(c2ccccc2)C[C@@H]1Cc1ccccc1)Nc1ccccc1,.,.,5,?,.,?
Nc1ccc2nc(-c3cccnc3)[nH]c2c1,31%,22%,25,-1%,7%,-23%
CCn1nccc1C(=O)Nc1cc(Cl)ccc1Cl,8%[0.365 µM],9%,-55*,-2%,.,-6%
CCC(c1nnnn1-c1ccc2c(c1)OCCO2)N1CCN(c2ccccc2OC)CC1 (stereo not drawn),.,.,0,?,.,?
CCc1nc2ccc(C)cc2c(C(=O)Oc2cccc3cccnc23)c1C,3%,?,-6,?,-10%,23µM*
CCN1/C(=C2/SC(=S)N(NC(C)=O)C2=O)Sc2ccc(Cl)cc21,0%[1.91 µM],-15%,-13,?,5%,18µM*
COC(=O)c1ccc(CSc2nnc(CNC(=O)c3ccccc3F)o2)o1,1%,.,-18,-12%,2%,1%
